# PubChem BioAssay AID492997 (Johns Hopkins Ion Channel Center, 2010)
# The campaign covered roughly 4,900 compounds. About 2,000 (41%) were called active.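 How the source made its calls: active means thallium signal drop beyond 5 SD of the untreated control mean, on both duplicate plates; inactive means the rest.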 So high a share suggests a set chosen from earlier hits. A selection follows.
# Experiment: nonspecific activity without KCNK9 expression – cell-based, second counter screen, non-induced KCNK9-HEK293, counter-screen for KCNK9 inhibitor project, confirmation (AID 492997);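 on inhibition: plate controls were buffer only IC0 wells for no effect and SID17386958 at its maximal inhibitory level for full effect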
# Conditions: non-induced KCNK9-HEK293, FluxOR thallium flux, at 10 µM; stronger effect = higher value
row,SMILES,inhibition
1,Cc1ccc(OS(=O)(=O)c2ccc(-c3csc(C)n3)s2)c(C)c1,inactive
2,Cc1[nH][nH]c(=O)c1C(c1ccc(-c2ccc(Cl)cc2)o1)c1c(C)[nH][nH]c1=O,inactive
3,CCN(CC)C(=O)CC1(c2ccccc2OC)CCOC(C(C)C)C1 (centres undefined),38% (active)
4,O=C(CC(NC(=O)c1ccccc1)c1ccccc1)Nc1ccc(F)c(F)c1 (centres undefined),37% (active)
5,Cc1cccc(N2CCN(C(=O)c3cccc(S(=O)(=O)N4CCc5ccccc5C4)c3)CC2C)c1 (centres undefined),inactive
6,CCc1ccccc1NC(=O)/C(=C/c1ccccc1)c1ccccc1,51.5% (active)
7,Clc1ccc(CSc2nnc(/C=C/c3ccccc3)o2)c(Cl)c1,inactive
8,CCCCCCCCCCOC(=O)Cn1c(COc2cccc(OC)c2)[n+](C)c2ccccc21,28% (active)
9,CCOC(=O)[C@@H]1[C@H]2COc3ccc(Br)cc3[C@H]2N2C(=O)N(c3ccc(Cl)cc3)C(=O)[C@@]12C,36% (active)
10,COc1ccc(C2Nc3ccccc3C(=O)N2Cc2ccccc2)cc1Cn1nnc2ccccc21 (centres undefined),39% (active)
11,CCCC(=O)n1nc(NCc2ccc(OC)cc2)nc1NCc1ccc(OC)cc1,inactive
12,Clc1ccc(Cl)c(Oc2ccc(Oc3nc(Cl)ccc3Cl)cc2)n1,inactive
13,Fc1ccc(Cn2nnnc2C(c2cccs2)N2CCCCCC2)cc1 (centres undefined),30.5% (active)
14,CCc1nnc(NS(=O)(=O)c2ccc(NC(=S)NC(=O)/C=C/c3cccs3)cc2)s1,inactive
15,CCCCCn1c(=O)c(C(=O)OCC)c(Cl)c2ccccc21,40.5% (active)
16,CCOC(=O)C1=C(C)Nc2sc(C(=O)c3ccc(Br)cc3)c(N)c2C1c1ccc(C(=O)OC)cc1 (centres undefined),32.5% (active)
17,O=C(Nc1ccc(Br)c2cccnc12)c1ccc(Cn2cc([N+](=O)[O-])cn2)o1,31% (active)
18,O=C(NCc1ccco1)c1ccc(NS(=O)(=O)c2cccc([N+](=O)[O-])c2)cc1,inactive
19,CCOc1ccc(C(C)C)cc1S(=O)(=O)n1nc(C)cc1C,39.5% (active)
20,COc1ccccc1NC(=O)CSc1nc2sc(C)c(C)c2c(=O)n1Cc1ccco1,38.5% (active)
21,O=C(OCC(=O)N(CCc1ccccc1)Cc1ccccc1)c1ccccc1[N+](=O)[O-],inactive
22,COc1cccc2sc(NNC(=O)c3nc4ccccc4s3)nc12,inactive

row,SMILES,inhibition
1,COc1ccc(-c2nc(CCNC(=O)c3ccc(Br)o3)cs2)cc1,inactive
2,Cc1[nH]c2ccccc2c1CCN(Cc1cccs1)C(=S)NC(C)(C)C,inactive
3,O=C(NCCCc1ccccc1)c1cc(COc2c(F)cccc2F)on1,inactive
4,O=C(Nc1ccccc1[N+](=O)[O-])C1C(c2ccccc2)=C1c1ccccc1,26% (active)
5,CCOc1ccccc1NC(=O)C1CCCN(S(=O)(=O)c2ccccc2)C1 (centres undefined),inactive
6,CCCCNC(=S)N/N=C1\CCCCc2ccccc21,inactive
7,COc1ccc([N+](=O)[O-])cc1-c1nc2ccccc2nc1-c1ccccc1,37% (active)
8,COc1ccc(C(C)=O)cc1COc1ccc(Cl)c(C)c1,37% (active)
9,CCN(CC)S(=O)(=O)c1ccc(N(C)Cc2ccc(C(F)(F)F)cc2)nc1,39.5% (active)
10,CCCCCCCCCCOC(=O)Cn1c(COc2ccc(C)cc2)[n+](C)c2ccccc21,inactive
11,O=C(Nn1c(SCc2ccc([N+](=O)[O-])cc2)nc2ccccc2c1=O)c1ccc(F)cc1,inactive
12,O=C(NCCc1ccccc1)c1ccc2c(c1)N(Cc1ccccc1)CCS2,29% (active)
13,CC(C)N(C(=O)CSc1nc(COc2ccccc2)nc2ccccc12)C(C)C,29.5% (active)
14,CCN(C(=O)COc1ccc(C(=O)c2ccccc2)cc1)c1ccccc1,29% (active)
15,CCOC(=O)C(C)Sc1nc2ccccc2c(=O)n1CC1CCCCC1 (centres undefined),31.5% (active)
16,Cc1cc(C)cc(OCC(=O)Nc2cc(NC(=O)COc3cc(C)cc(C)c3)cc(C(=O)O)c2)c1,inactive
17,COc1ccc(NC(=O)CN(C)CC(=O)Nc2cccc(C(F)(F)F)c2)cc1,inactive
18,Cn1nc(-c2ccccc2)c(CSc2cccc(Cl)c2)c1Cl,38% (active)
19,Cc1ccnc(N2CCN(C(=O)CSc3nc4ccccc4nc3N3CCCCC3)CC2)c1,inactive
20,COc1ccc(C(CCN(Cc2ccc(OC)c(OC)c2)C(=O)CCl)c2ccccc2)cc1 (centres undefined),inactive
21,COc1ccccc1/C=C/C=N/n1c(-c2ccc(Cl)cc2Cl)n[nH]c1=S,inactive
22,O=C(Cc1ccccc1)n1nc(-c2ccccc2)nc1NCc1ccco1,33% (active)

row,SMILES,inhibition
1,C=CCN(N=Nc1cccc([N+](=O)[O-])c1)c1cccc([N+](=O)[O-])c1,39% (active)
2,Cc1cc(C=O)c(C)n1-c1ccc(NC2CCCCC2)c([N+](=O)[O-])c1,55% (active)
3,COc1ccc(C(=O)NN2C(=O)C3C(c4ccccc4)C=CC(c4ccccc4)C3C2=O)cc1 (centres undefined),inactive
4,CC(Oc1ccc2ccccc2c1)C(=O)NNC(=S)NC(=O)c1ccco1 (centres undefined),inactive
5,CC(C)CC(COCc1ccc(Cl)cc1)N1CCN(C(=O)c2ccc(C(F)(F)F)cc2)CCC1=O (centres undefined),29.5% (active)
6,CCC(C)(C)n1nnnc1C(c1cccs1)N1CCN(c2nc3ccccc3s2)CC1 (centres undefined),34.5% (active)
7,O=S(=O)(Nc1cccc(Oc2ccc(Cl)cc2)n1)c1ccc(F)cc1,inactive
8,O=C1N=C2SCCN2/C1=C\c1c(Cl)cccc1Cl,inactive
9,Cc1ccc(C2=Nc3c(ccc4ccccc34)C(c3ccncc3)=NN2)cc1,inactive
10,Cc1nn(CC(=O)Nc2nc3ccccc3s2)c(C)c1[N+](=O)[O-],33.5% (active)
11,Cc1cc(Oc2ccc(Cl)cc2)nc(SCC(=O)c2ccccc2)n1,28% (active)
12,O=C(Oc1ccc(Br)cc1C(=S)N1CCOCC1)c1cccc([N+](=O)[O-])c1,inactive
13,CCc1cccc(C)c1N(C(=O)Cn1c(CO)nc2ccccc21)C(C)COC (centres undefined),33% (active)
14,Cc1ccc(NC(=O)c2cc([N+](=O)[O-])ccc2Cl)c(O)c1,32% (active)
15,COc1cccc(CN(C)C(=O)CC23CC4CC(CC(C4)C2)C3)c1OC,inactive
16,CCOC(=O)Cc1cc(=O)[nH]c(=O)[nH]1,inactive
17,COc1cc(Cl)c(S(=O)(=O)N2CCN(Cc3ccc4c(c3)OCO4)CC2)cc1Cl,inactive
18,O=C(COc1ccc(Cl)cc1Cl)N/N=C/c1ccccn1,inactive
19,CCOC(=O)C1(CCOc2ccccc2)CCN(Cc2cc(OC)c(O)cc2Cl)CC1,inactive
20,CCC1(C)Cc2c(sc3[nH]c(=S)n(Cc4ccccc4)c(=O)c23)CO1 (centres undefined),inactive
